Consider 16 compounds from PubChem BioAssay (NCATS).

Molecules are shown by their SMILES. Results filed as inconclusive are left out. Unmarked numbers belong to inactive results. Calls of active or inactive are those of the source. Calls come from the whole dose curve; as a rule, active = well fitted cell-killing curve with a large enough effect; inconclusive = small, poorly fitted or top-dose-only effect, or effect the other way; inactive = no such curve, though single readings can be large or run the other way.

Experiment [1] in a line: Quantitative High-Throughput drug screen in 47 multiple myeloma cell lines against the NCATS MIPE library collection: MM1S_ATCC cell viability assay (AID 1918980). Note: nearly all actives have a fitted effect of over 45% in size. In outline: (§1)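 Inhibition of viability over 48 h was scored by ATP content (CellTiter-Glo) in 500-cell wells. Zero and full viability were defined by media-only and DMSO-only wells.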
A short description of experiment [2]: Quantitative High-Throughput drug screen in 47 multiple myeloma cell lines against the NCATS MIPE library collection: MM1R_ATCC cell viability assay (AID 1918981). Note: nearly all actives have a fitted effect of over 35% in size. The method in brief:
as §1

The nature of experiment [3]: Quantitative High-Throughput drug screen in 47 multiple myeloma cell lines against the NCATS MIPE library collection: LP1_DSMZ cell viability assay (AID 1918982). Note: nearly all actives have a fitted effect of over 35% in size. In outline: as §1
A short description of experiment [4]: Quantitative High-Throughput drug screen in 47 multiple myeloma cell lines against the NCATS MIPE library collection: KMS28PE_JCRB cell viability assay (AID 1918983). Note: nearly all actives have a fitted effect of over 35% in size. In outline: as §1
A short description of experiment [5]: Quantitative High-Throughput drug screen in 47 multiple myeloma cell lines against the NCATS MIPE library collection: OCIMY5_PLB cell viability assay (AID 1918988). Note: nearly all actives have a fitted effect of over 65% in size. In outline: as §1
A short description of experiment [6]: Quantitative High-Throughput drug screen in 47 multiple myeloma cell lines against the NCATS MIPE library collection: OPM1_PLB cell viability assay (AID 1918989). Note: nearly all actives have a fitted effect of over 40% in size. In outline: as §1
Experiment [7] in a line: Quantitative High-Throughput drug screen in 47 multiple myeloma cell lines against the NCATS MIPE library collection: SKMM1_PLB cell viability assay (AID 1919863). Note: nearly all actives have a fitted effect of over 35% in size. Particulars: SKMM1 myeloma viability, CellTiter-Glo ATP, 48 h; viability: active compounds read low. In outline: as §1
For orientation: Cellular ATP, detected with luciferase, serves as a proxy for viable cell number.

A short description of experiment [8]: Quantitative High-Throughput drug screen in 47 multiple myeloma cell lines against the NCATS MIPE library collection: KMS34_JCRB cell viability assay (AID 1918985). Note: nearly all actives have a fitted effect of over 40% in size. The method in brief:
as §1

Experiment [9] in a line: Quantitative High-Throughput drug screen in 47 multiple myeloma cell lines against the NCATS MIPE library collection: L363_DSMZ cell viability assay (AID 1918984). Note: nearly all actives have a fitted effect of over 40% in size. The method in brief: as §1
Experiment [10] can be described thus: Quantitative High-Throughput drug screen in 47 multiple myeloma cell lines against the NCATS MIPE library collection: OCIMY7_PLB cell viability assay (AID 1918987). Note: nearly all actives have a fitted effect of over 65% in size. Particulars: OCI-MY7 myeloma viability, CellTiter-Glo ATP, 48 h; viability (% of DMSO): at 45.8 µM (top of the series). The method in brief:
as §1
Potency is the fitted concentration of half-maximal effect.

What is called viability is a read-out of living cells in per cent, often relative to untreated cells. As for `CC1(C)O[C@@H]2C[C@H]3[C@@H]4CCC5=CC(=O)C=C[C@]5(C)[C@@H]4[C@@H](O)C[C@]3(C)[C@]2(C(=O)CO)O1`, the Potency in experiment [1] was 296 nM (active); in [3], 16.6 nM (active); in [5], 118 nM (active); in experiment [6], 7430 nM (active). Further, the Potency result in experiment [2] and in experiment [4] was “inactive” in each case. Moreover, in [7], the viability is 142%.
Take `CC[C@]12C=CCN3CC[C@@]4(c5cc([C@@]6(C(=O)OC)C[C@H]7C[C@@H](C(C)(F)F)CN(Cc8c6[nH]c6ccccc86)C7)c(OC)cc5N(C)[C@H]4[C@@](O)(C(=O)OC)[C@H]1OC(C)=O)[C@@H]32`: the Potency is 148 nM (active) in experiment [1]; 469 nM (active) in [2]; 20.9 nM (active) in experiment [3]; 4.7 nM (active) in experiment [4]; 5.9 nM (active) in experiment [8]; 1.9 nM (active) in experiment [5]. Further, the Potency in experiment [6] is 16.6 nM (active); in [7], 9.3 nM (active).
For `CN(C)c1ccc(C(=O)NCCCCCCC(=O)NO)cc1`, the Potency was 833 nM (active) in [1]; 590 nM (active) in experiment [2]; 935 nM (active) in [4]; 83.3 nM (active) in [9]; 662 nM (active) in [8]; 590 nM (active) in [10]. Besides, the Potency in experiment [5] is 469 nM (active); in [6] it was 296 nM (active); in experiment [7] it was 1480 nM (active).
For the compound `CC(C)[C@H](CO)Nc1nc(Nc2cccc(Cl)c2)c2ncn(C(C)C)c2n1`, the Potency in experiment [1] is 5900 nM (active); in experiment [2], 18700 nM (active); in [3] it was 23500 nM (active); in experiment [8] it was 18700 nM (active); in [10], 6620 nM (active); in experiment [6], 23500 nM (active). Further, the Potency in experiment [7] was 20900 nM (active). Further, the Potency entry in experiment [9] was “inactive”.
With `CCCNS(=O)(=O)Nc1ncnc(OCCOc2ncc(Br)cn2)c1-c1ccc(Br)cc1`, the Potency result in [1], in [2], in experiment [3], in [4], in [8] and in experiment [6] was “inactive” each time.
As for `C[C@@H](Oc1ccc2[nH]nc(C=Cc3cnn(CCO)c3)c2c1)c1c(Cl)cncc1Cl`, the Potency is 6620 nM (active) in experiment [1]; 2640 nM (active) in experiment [2]; 20900 nM (active) in experiment [3]; 4180 nM (active) in [4]; 148 nM (active) in experiment [10]; 6620 nM (active) in experiment [5]. Moreover, the Potency in experiment [7] was 26400 nM (active).
As to `Cn1cc(-c2ccc3ncc(Cc4ccc5ncccc5c4)n3n2)cn1`, the Potency entry in [1], in [2], in experiment [3], in experiment [4] and in [8] was “inactive” in each case. For the same compound, the Potency in experiment [7] was 2090 nM (active).
For the compound `COc1ccc2cc([S+]([O-])Cc3ncc(C)c(OC)c3C)nc2c1`, the Potency result in experiment [1], in [2], in [3], in [4], in experiment [8] and in experiment [5] was “inactive” in each case. For the same compound, the viability in [7] was 122%.
Take `COc1cc(C[C@@H](CO)[C@H](CO)Cc2ccc(O)c(OC)c2)ccc1O`: the Potency in [1] was 372 nM (active); in experiment [2], 1320 nM (active); in experiment [9], 5900 nM (active); in experiment [10], 1050 nM (active); in experiment [5] it was 332 nM (active); in experiment [6], 935 nM (active). Moreover, the Potency result in experiment [4] and in experiment [8] was “inactive” in each case. For the same compound, the viability in experiment [7] was 127%.
For the compound `CC(=O)O[C@H]1C[C@@H]2CC[C@H]3[C@H]4C[C@H]([N+]5(C)CCCCC5)[C@@H](OC(C)=O)[C@@]4(C)CC[C@@H]3[C@@]2(C)C[C@H]1[N+]1(C)CCCCC1`, the Potency in [1] is 2090 nM (active). For the same compound, the Potency entry in experiment [2], in [3], in experiment [9] and in experiment [8] was “inactive” each time. Besides, in [7], the viability is 128%.
`CC(=O)SCC(Cc1ccccc1)C(=O)NCC(=O)OCc1ccccc1` (stereo unspecified): the Potency in experiment [1] was 590 nM (active); in experiment [2] it was 3720 nM (active); in experiment [4], 7430 nM (active); in [9], 5900 nM (active); in experiment [8], 2350 nM (active); in [10] it was 3720 nM (active). For the same compound, the Potency is 2640 nM (active) in experiment [5], 5260 nM (active) in experiment [6] and 10500 nM (active) in experiment [7].
For `O=c1c(O)c(-c2ccc(O)c(O)c2)oc2cc(O)ccc12`, the Potency in experiment [1] was 23500 nM (active); in [2] it was 23500 nM (active); in experiment [3], 23500 nM (active); in experiment [8] it was 18700 nM (active); in experiment [10], 6620 nM (active); in experiment [5] it was 20900 nM (active). Besides, the Potency in experiment [6] is 18700 nM (active).
Take `CCn1c(=O)c2c(nc(C=Cc3ccc(OC)c(OC)c3)n2C)n(CC)c1=O`: the Potency in experiment [1] is 26400 nM (active). Moreover, the Potency entry in experiment [2], in experiment [3] and in [4] was “inactive” each time. For the same compound, the viability in [7] is 123%.
For `COc1cc(OC)c(C=CS(=O)(=O)Cc2ccc(OC)c(NCC(=O)O)c2)c(OC)c1`, the Potency in [1] is 4180 nM (active); in [2], 2350 nM (active); in experiment [4], 469 nM (active); in experiment [9], 46.9 nM (active); in [8] it was 209 nM (active); in [10], 264 nM (active). The Potency in [5] is 590 nM (active); in [6], 332 nM (active); in experiment [7], 235 nM (active).
On to `CS[C@H]1SC[C@@H]2C(=O)N(C)[C@H](C(C)C)C(=O)OC[C@H](NC(=O)c3cnc4ccccc4n3)C(=O)N[C@H](C)C(=O)N(C)[C@@H]1C(=O)N(C)[C@H](C(C)C)C(=O)OC[C@H](NC(=O)c1cnc3ccccc3n1)C(=O)N[C@H](C)C(=O)N2C`, for which the Potency is 3 nM (active) in [1]; 1.9 nM (active) in experiment [2]; 6.6 nM (active) in experiment [3]; 3 nM (active) in experiment [4]; 41.8 nM (active) in [10]; 2.1 nM (active) in [5]. The Potency in experiment [7] was 9.3 nM (active).
For the compound `O=C(O)CCCCCC(=O)NN=C1CCCC1`, the Potency result in experiment [1], in experiment [2], in [3], in experiment [4] and in experiment [6] was “inactive” each time. Moreover, the viability in experiment [7] was 119%.
